The targets below were run with C#CCNC(=O)CCSSCCC(=O)NCCc1ccc(C=O)c(C=O)c1 (assay: lysine labeling ratio R10:1 (500 µM / 50 µM probe), SILAC-ABPP in living cells; higher = lower intrinsic lysine reactivity toward the probe, active = 2 or less). Conditions: HeLa; probe concentrations 500 vs 50 µM.
Method in brief: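 Forward and reverse SILAC label swaps were used with living light and heavy HeLa cells in PBS at room temperature, which were given an alkyne-tagged, disulfide-linked lysine probe at 50 µM or 500 µM. R is the per-lysine filtered median high-probe/low-probe MS1 peptide ratio, with the median then taken across both swap directions. Values are limited to 20.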
UniProt P32004, sequence (P32004 whole entry): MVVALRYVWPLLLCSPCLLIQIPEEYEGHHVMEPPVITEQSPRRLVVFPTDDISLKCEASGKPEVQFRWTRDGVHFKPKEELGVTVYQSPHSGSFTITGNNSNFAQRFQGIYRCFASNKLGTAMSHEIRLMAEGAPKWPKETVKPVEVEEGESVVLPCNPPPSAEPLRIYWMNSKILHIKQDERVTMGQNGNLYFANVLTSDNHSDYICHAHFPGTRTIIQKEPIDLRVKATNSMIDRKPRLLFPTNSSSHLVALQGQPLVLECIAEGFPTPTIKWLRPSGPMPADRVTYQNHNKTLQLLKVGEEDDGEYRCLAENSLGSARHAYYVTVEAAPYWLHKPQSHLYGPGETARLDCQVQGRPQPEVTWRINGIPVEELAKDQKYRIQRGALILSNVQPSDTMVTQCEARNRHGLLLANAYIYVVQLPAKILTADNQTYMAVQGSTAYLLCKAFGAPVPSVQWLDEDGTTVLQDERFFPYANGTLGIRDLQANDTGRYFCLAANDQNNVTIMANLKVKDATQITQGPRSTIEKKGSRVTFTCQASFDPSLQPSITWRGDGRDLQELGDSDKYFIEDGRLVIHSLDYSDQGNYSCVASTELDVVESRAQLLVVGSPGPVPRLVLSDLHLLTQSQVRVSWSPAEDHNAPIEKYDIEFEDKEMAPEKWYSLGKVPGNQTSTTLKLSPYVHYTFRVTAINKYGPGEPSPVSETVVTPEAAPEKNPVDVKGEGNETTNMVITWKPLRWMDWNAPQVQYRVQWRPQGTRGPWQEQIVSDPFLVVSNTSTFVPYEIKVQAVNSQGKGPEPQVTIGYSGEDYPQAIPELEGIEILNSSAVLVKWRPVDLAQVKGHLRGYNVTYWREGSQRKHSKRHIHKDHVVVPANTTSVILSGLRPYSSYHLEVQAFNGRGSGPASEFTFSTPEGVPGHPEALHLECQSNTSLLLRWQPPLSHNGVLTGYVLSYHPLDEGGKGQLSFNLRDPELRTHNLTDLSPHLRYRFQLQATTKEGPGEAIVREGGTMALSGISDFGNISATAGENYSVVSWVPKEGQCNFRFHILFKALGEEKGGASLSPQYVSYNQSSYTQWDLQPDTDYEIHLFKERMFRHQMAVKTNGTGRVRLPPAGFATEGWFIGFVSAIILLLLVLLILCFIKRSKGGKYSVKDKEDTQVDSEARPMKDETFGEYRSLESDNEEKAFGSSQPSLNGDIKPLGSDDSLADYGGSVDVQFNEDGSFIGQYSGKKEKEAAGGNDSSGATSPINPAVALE
UniProt Q00610, sequence (Q00610 whole entry): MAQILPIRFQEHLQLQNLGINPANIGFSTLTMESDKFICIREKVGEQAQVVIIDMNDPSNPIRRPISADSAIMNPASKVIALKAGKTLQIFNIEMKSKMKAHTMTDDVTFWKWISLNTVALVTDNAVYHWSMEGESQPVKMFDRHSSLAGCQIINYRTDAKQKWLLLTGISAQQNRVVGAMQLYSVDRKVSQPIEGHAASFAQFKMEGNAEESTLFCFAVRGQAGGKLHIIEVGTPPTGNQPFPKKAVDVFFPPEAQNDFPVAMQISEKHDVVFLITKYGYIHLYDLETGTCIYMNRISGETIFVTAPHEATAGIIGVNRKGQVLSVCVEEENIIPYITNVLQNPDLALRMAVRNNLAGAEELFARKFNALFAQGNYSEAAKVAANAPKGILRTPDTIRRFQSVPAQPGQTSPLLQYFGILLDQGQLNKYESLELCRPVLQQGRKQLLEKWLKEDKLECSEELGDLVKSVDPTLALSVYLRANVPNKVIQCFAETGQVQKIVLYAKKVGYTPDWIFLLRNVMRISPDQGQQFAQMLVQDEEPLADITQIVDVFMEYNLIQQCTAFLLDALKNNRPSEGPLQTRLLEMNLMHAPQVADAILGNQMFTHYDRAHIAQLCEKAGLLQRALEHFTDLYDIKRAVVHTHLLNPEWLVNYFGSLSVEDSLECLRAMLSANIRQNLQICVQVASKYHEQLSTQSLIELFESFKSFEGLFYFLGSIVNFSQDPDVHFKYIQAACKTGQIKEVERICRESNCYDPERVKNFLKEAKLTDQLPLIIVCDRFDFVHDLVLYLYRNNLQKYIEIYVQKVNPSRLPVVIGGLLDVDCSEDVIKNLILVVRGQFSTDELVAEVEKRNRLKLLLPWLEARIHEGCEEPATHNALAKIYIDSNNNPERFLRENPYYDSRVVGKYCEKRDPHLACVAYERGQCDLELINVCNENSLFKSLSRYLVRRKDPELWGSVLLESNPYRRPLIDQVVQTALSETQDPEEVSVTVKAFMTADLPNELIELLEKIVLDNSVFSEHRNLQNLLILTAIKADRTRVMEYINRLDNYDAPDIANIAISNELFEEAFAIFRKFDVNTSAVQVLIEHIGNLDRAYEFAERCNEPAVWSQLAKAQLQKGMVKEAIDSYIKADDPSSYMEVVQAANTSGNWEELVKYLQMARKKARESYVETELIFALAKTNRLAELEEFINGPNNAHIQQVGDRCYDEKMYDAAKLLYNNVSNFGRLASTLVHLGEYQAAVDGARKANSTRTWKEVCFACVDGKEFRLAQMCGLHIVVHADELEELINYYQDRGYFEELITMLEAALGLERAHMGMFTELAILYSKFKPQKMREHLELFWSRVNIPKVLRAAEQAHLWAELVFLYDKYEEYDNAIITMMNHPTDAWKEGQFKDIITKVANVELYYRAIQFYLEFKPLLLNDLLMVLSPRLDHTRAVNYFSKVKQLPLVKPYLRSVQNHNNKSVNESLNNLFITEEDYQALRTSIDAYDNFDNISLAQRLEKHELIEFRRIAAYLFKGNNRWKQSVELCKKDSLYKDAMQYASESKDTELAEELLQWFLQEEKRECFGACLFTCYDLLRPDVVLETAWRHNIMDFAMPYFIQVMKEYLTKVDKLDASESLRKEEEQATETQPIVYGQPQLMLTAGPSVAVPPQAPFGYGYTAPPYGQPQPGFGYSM
UniProt P13797, sequence (P13797 whole entry): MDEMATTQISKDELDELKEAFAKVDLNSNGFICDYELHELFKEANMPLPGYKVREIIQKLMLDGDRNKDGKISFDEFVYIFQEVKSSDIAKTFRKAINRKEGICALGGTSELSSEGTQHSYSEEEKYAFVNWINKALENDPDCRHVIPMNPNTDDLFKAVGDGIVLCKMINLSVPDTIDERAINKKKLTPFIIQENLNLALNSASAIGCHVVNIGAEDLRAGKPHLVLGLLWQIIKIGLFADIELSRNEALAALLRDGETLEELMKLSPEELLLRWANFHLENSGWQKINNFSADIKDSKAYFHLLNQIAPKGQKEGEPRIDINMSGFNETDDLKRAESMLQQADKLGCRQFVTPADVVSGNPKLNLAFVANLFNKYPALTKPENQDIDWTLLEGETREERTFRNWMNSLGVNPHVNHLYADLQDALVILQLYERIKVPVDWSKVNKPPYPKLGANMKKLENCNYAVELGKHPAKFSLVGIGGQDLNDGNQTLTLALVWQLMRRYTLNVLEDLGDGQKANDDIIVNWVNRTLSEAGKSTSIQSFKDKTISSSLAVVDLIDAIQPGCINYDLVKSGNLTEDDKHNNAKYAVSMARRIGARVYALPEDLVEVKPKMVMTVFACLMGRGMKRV
UniProt P07237, sequence (P07237 whole entry, looked up): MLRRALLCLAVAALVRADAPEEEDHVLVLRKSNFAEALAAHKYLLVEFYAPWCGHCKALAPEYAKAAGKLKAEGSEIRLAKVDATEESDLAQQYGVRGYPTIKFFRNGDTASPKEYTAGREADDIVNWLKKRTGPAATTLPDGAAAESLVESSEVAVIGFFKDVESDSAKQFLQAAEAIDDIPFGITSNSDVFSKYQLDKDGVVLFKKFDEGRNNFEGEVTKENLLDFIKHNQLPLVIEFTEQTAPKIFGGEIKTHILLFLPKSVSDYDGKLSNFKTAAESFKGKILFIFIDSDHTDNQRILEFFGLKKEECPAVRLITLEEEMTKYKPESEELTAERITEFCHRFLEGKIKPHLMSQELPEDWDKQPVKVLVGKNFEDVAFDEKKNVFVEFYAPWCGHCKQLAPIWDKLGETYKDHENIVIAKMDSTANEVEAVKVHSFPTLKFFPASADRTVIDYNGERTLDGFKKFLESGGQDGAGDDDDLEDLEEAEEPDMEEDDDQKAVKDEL
UniProt P05141, sequence (P05141 whole entry): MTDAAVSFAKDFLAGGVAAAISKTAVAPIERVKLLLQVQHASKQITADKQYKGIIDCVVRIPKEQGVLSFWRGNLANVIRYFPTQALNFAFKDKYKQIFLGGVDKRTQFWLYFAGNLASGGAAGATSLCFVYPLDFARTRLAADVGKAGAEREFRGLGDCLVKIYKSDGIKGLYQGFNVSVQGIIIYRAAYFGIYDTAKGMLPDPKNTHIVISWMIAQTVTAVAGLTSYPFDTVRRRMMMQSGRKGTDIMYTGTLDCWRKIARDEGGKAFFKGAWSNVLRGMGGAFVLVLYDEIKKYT
UniProt P02788, sequence (P02788 whole entry): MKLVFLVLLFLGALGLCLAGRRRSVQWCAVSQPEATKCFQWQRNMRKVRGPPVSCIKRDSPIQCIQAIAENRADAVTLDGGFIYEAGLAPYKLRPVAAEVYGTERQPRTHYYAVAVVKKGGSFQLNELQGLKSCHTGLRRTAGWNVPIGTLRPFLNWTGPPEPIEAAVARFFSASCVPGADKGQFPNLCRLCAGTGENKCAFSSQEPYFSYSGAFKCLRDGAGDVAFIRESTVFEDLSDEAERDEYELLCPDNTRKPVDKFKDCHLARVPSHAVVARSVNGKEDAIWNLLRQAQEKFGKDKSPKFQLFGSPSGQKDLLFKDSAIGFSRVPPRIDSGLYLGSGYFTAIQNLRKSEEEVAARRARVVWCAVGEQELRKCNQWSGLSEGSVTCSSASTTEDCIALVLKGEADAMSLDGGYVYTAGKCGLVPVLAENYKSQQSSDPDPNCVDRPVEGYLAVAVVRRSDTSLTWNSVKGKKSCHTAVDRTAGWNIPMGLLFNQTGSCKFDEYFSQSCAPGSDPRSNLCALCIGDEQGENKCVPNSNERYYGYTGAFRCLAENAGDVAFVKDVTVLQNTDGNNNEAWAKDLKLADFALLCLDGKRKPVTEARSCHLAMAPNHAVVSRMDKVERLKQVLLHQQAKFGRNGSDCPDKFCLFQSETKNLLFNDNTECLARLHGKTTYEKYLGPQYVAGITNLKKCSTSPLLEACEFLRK
With UniProt Q15149 (lysine site: K3237) the “lysine labeling ratio R10:1” value was 1.17 (active). With “LMO7 (lysine site: K1455) (UniProt Q8WWI1)” the “lysine labeling ratio R10:1” value was 1.37 (active). “HSPD1 (lysine site: K96) (UniProt P10809)” was tested, and the “lysine labeling ratio R10:1” value was 3.85 (inactive). “ACTN4 (lysine site: K592) (UniProt O43707)” was tested, and the “lysine labeling ratio R10:1” value was 6.67 (inactive). In the case of “SPTAN1 (lysine site: K441) (UniProt Q13813)”, the “lysine labeling ratio R10:1” value is reported as 2.17 (inactive). With “CD151 (lysine site: K132) (UniProt P48509)” the “lysine labeling ratio R10:1” value was 2.31 (inactive). “PLOD3 (lysine site: K89) (UniProt O60568)” was tested, and the “lysine labeling ratio R10:1” value was 5.28 (inactive). For “LTF (lysine site: K320) (UniProt P02788)”, the “lysine labeling ratio R10:1” value was 1.48 (active). In the case of “ECE1 (lysine site: K401) (UniProt P42892)”, the “lysine labeling ratio R10:1” value is reported as 2.77 (inactive). “SLC3A2 (lysine site: K217) (UniProt P08195)” was tested, and the “lysine labeling ratio R10:1” value was 7.33 (inactive). For UniProt P55072 (lysine site: K696), the “lysine labeling ratio R10:1” value was 1.22 (active). “IGF1R (lysine site: K665) (UniProt P08069)” was tested, and the “lysine labeling ratio R10:1” value was 1.28 (active). “L1CAM (lysine site: K144) (UniProt P32004)” was tested, and the “lysine labeling ratio R10:1” value was 1.09 (active). “NUMA1 (lysine site: K751) (UniProt Q14980)” was tested, and the “lysine labeling ratio R10:1” value was 2.82 (inactive). In the case of “C3 (lysine site: K1546) (UniProt P01024)”, the “lysine labeling ratio R10:1” value is reported as 4.18 (inactive). “PLS3 (lysine site: K315) (UniProt P13797)” was tested, and the “lysine labeling ratio R10:1” value was 1.71 (active). “ENAH (lysine site: K559) (UniProt Q8N8S7)” was tested, and the “lysine labeling ratio R10:1” value was 2.92 (inactive). With “PDIA3 (lysine site: K130) (UniProt P30101)” the “lysine labeling ratio R10:1” value was 3.07 (inactive). For “CFL1 (lysine site: K164) (UniProt P23528)”, the “lysine labeling ratio R10:1” value was 4.91 (inactive). In the case of “HNRNPM (lysine site: K381) (UniProt P52272)”, the “lysine labeling ratio R10:1” value is reported as 5.22 (inactive). In the case of “NUCB1 (lysine site: K177) (UniProt Q02818)”, the “lysine labeling ratio R10:1” value is reported as 1.71 (active). In the case of UniProt P61026 (lysine site: K136), the “lysine labeling ratio R10:1” value is reported as 1.9 (active). “L1CAM (lysine site: K531) (UniProt P32004)” was tested, and the “lysine labeling ratio R10:1” value was 7.51 (inactive). “CACNA2D1 (lysine site: K1048) (UniProt P54289)” was tested, and the “lysine labeling ratio R10:1” value was 6.59 (inactive). For “CANX (lysine site: K118) (UniProt P27824)”, the “lysine labeling ratio R10:1” value was 2.15 (inactive). For “TMED9 (lysine site: K160) (UniProt Q9BVK6)”, the “lysine labeling ratio R10:1” value was 5.13 (inactive). In the case of “SUB1 (lysine site: K53) (UniProt P53999)”, the “lysine labeling ratio R10:1” value is reported as 9.37 (inactive). For “RPL5 (lysine site: K178) (UniProt P46777)”, the “lysine labeling ratio R10:1” value was 4.17 (inactive). For “CDV3 (lysine site: K15) (UniProt Q9UKY7)”, the “lysine labeling ratio R10:1” value was 2.4 (inactive). “DNAJB1 (lysine site: K21) (UniProt P25685)” was tested, and the “lysine labeling ratio R10:1” value was 1 (active). “TM9SF2 (lysine site: K328) (UniProt Q99805)” was tested, and the “lysine labeling ratio R10:1” value was 0.928 (active). For UniProt P14618 (lysine site: K270), the “lysine labeling ratio R10:1” value was 1.75 (active). In the case of “RPL3 (lysine site: K272) (UniProt P39023)”, the “lysine labeling ratio R10:1” value is reported as 2.04 (inactive). “P4HB (lysine site: K81) (UniProt P07237)” was tested, and the “lysine labeling ratio R10:1” value was 6.39 (inactive). For “CDCP1 (lysine site: K71) (UniProt Q9H5V8)”, the “lysine labeling ratio R10:1” value was 2.07 (inactive). In the case of “CLTC (lysine site: K619) (UniProt Q00610)”, the “lysine labeling ratio R10:1” value is reported as 2.75 (inactive). With “NEGR1 (lysine site: K52) (UniProt Q7Z3B1)” the “lysine labeling ratio R10:1” value was 4.69 (inactive). UniProt Q15149 (lysine site: K1923) was tested, and the “lysine labeling ratio R10:1” value was 1.36 (active). In the case of “SLC25A5 (lysine site: K63) (UniProt P05141)”, the “lysine labeling ratio R10:1” value is reported as 3.19 (inactive). “CD109 (lysine site: K1291) (UniProt Q6YHK3)” was tested, and the “lysine labeling ratio R10:1” value was 2.41 (inactive).
